# Assay results reported in PubChem BioAssay AID631 (The Scripps Research Institute Molecular Screening Center, 2007).
# Screen size: about 200,000 compounds; about 810 (0.41%) were called active. Shown is part of a subset that was picked to be rich in actives. Unmarked numbers belong to inactive results. No stated cut-off is given here; in the data, active means activation above about 19%; inactive means the rest.
# Target: Peroxisome proliferator-activated receptor gamma (Homo sapiens) (UniProt P37231)
# Assay: enhancers of SRC-1 binding to PPARgamma – biochemical, primary screen (AID 631);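 further: 0% = DMSO and 100% = reference agonist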
# Details: PPARgamma-SRC-1 coactivator recruitment biochemical assay; at 8 µM; stronger effect = higher value
# Sequence of Peroxisome proliferator-activated receptor gamma (Homo sapiens) (P37231 whole entry, looked up): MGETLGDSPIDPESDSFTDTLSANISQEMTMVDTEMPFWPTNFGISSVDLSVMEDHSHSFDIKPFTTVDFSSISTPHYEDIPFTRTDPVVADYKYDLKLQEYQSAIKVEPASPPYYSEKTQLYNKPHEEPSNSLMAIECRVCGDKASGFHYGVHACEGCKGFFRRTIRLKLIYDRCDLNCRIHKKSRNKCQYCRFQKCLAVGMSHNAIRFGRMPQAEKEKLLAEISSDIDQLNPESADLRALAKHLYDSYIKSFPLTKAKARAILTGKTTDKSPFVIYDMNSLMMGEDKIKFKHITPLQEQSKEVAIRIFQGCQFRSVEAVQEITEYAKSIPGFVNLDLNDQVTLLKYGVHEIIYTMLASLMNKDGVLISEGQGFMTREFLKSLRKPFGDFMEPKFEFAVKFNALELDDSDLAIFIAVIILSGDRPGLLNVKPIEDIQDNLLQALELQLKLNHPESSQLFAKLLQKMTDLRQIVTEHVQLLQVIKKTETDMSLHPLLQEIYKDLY
row,Structure (SMILES),activation
1,CSC1=NP(=S)(SC)N(C)c2nc3n(c21)CCC3 (stereo not given),65.3% (active)
2,COc1cccc(-c2nc3ccc(N4CCN(C)CC4)cc3[nH]2)c1,3.8%
3,CC(=O)NC(=O)NC(C)Cc1ccccc1 (stereo not given),6.2%
4,OCC#CC[N+]1(CC#Cc2ccccc2)CCCC1,4.2%
5,Cc1ccc2c(c1)C1CN(C)CCC1N2C(=O)Cn1nnc(-c2ccccc2F)n1 (stereo not given),3.5%
